Reference: PubChem BioAssay (EPA / NIEHS)
Where “and” joins values, the source holds several entries; their conditions need not be identical. Identical values can stand only once. Inconclusive results are not listed. Some structures have more than one record in an assay (separate samples or runs), and their calls can disagree. Calls of active or inactive are those of the source. Rule for the calls: active = hit-call score of the fitted dose curve at least 0.9, where 1 is the maximum; inconclusive = response in the unintended direction; inactive = score below 0.9.

target: Retinoic acid receptor RXR-alpha (Homo sapiens) (UniProt P19793); assay: OT_NURR1_NURR1RXRa_0480: Odyssey Thera (OT) 8-hour HEK293T Protein Complementation Assay for Nurr1/retinoid X receptor (RXR) (AID 2283385)
Protocol: OT_NURR1_NURR1RXRa_0480 is a cell-based assay that uses HEK293T, a human kidney cell line, with measurements taken at 8 hours after chemical dosing in a 384-well plate.OT_NURR1_NURR1RXRa_0480 is one of one assay component(s) measured or calculated from the OT_NURR1_NURR1RXRa_0480 assay. It is designed to make measurements of protein fragment complementation, a form of binding reporter, as detected with fluorescence intensity signals by Protein-fragment Complementation technology.Data from the assay component OT_NURR1_NURR1RXRa_0480 was analyzed into 1 assay endpoint. This assay endpoint, OT_NURR1_NURR1RXRa_0480, was analyzed in the positive analysis fitting direction relative to DMSO as the negative control and baseline of activity. Using a type of binding reporter, measures of receptor for gain-of-signal activity can be used to understand the binding at the pathway-level as they relate to the gene RXRA. Furthermore, this assay endpoint can be referred to as a primary readout, because the performed assay has only produced 1 assay endpoint. To generalize the intended target to other relatable targets, this assay endpoint is annotated to the nuclear receptor intended target family, where the subfamily is non-steroidal.
Protein-fragment complementation assay, or PCA, is a method for the identification and quantification of protein-protein interactions. In the PCA, the proteins of interest ("bait" and "prey") are each covalently linked to fragments of a third protein (e.g. DHFR, which acts as a "reporter"). Interaction between the bait and the prey proteins brings the fragments of the reporter protein in close proximity to allow them to form a functional reporter protein whose activity can be measured.

Retinoic acid receptor RXR-alpha (Homo sapiens), sequence (P19793 whole entry, looked up, the tested form may be a part): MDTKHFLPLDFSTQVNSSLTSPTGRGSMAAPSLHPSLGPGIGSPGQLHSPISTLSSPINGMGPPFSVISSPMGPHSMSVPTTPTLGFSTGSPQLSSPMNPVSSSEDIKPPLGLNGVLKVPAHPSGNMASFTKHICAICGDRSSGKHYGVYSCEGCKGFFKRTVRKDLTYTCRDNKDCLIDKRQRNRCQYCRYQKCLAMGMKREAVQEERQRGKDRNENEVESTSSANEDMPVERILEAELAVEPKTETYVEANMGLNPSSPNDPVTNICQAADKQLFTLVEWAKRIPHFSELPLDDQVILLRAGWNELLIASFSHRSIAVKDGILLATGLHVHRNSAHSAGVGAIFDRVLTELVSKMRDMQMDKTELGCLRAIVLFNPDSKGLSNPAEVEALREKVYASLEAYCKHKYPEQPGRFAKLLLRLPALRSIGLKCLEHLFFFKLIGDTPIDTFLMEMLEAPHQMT

Row | SMILES | outcome | AC50
1 | CC(C)CCCCCCOC(=O)CCCCC(=O)OCCCCCCC(C)C | inactive | 
2 | Oc1cccc(O)c1 | inactive | 
3 | Cc1oc(-c2ccccc2)nc1CCOc1ccc(C[C@H](Nc2ccccc2C(=O)c2ccccc2)C(=O)O)cc1 |  | 0.0302 µM (active)
4 | CCCCC(CC)COC(=O)CCCCC(=O)OCC(CC)CCCC (stereo not given) | inactive | 
5 | c1ccc2c(c1)Cc1ccccc1-2 | inactive | 
6 | O=C(OCCOCCOC(=O)c1ccccc1)c1ccccc1 | inactive | 
7 | NC(=O)N1C(=O)C(C(=O)c2cc(Cl)cs2)c2cc(F)c(Cl)cc21 (stereo not given) | inactive | 13.2 µM (active)
8 | CCc1nn(C2CCCCC2)c2cc(C3(C#N)CCC(C(=O)O)CC3)ccc12 (stereo not given) | inactive | 76.9 µM (active)
9 | Nc1cccc2c(N)cccc12 | inactive | 
10 | Oc1cc2ccccc2c2ccccc12 | inactive | 
11 | Cc1cc(C)c(O)c(C)c1 | inactive | 
12 | CC#C[C@]1(O)CC[C@H]2[C@@H]3CCC4=CC(=O)CCC4=C3[C@@H](c3ccc(N(C)C)cc3)C[C@@]21C | inactive | 0.437 µM (active)
13 | CC[C@H](C)[C@@H](C(=O)O)n1sc2ccccc2c1=O | inactive | 
14 | CCN(CC)CCNc1ccc(CNC=O)c2sc3ccc(OC)cc3c(=O)c12 |  | 11.4 µM (active) and 11.9 µM (active)
15 | O=c1c(-c2ccc(O)cc2)coc2cc(O)ccc12 | inactive | 50 µM (active)
16 | OCCC(F)(F)C(F)(F)C(F)(F)C(F)(F)C(F)(F)C(F)(F)C(F)(F)C(F)(F)F | inactive | 
17 | CC(C)(C)CC(C)(C)c1ccc(O)c(-n2nc3ccccc3n2)c1 |  | 75.6 µM (active) and 79 µM (active)

Row | SMILES | outcome | AC50
18 | CCC(C)(C)C1CCC(O)CC1 (stereo not given) | inactive | 
19 | c1ccc2c(c1)ccc1ccccc12 | inactive | 
20 | CCCOC(=O)c1ccc(O)cc1 | inactive | 
21 | CCCCCCC(=O)O | inactive | 
22 | O=C1OC2(c3ccccc31)c1cc(Br)c(O)c(Br)c1Oc1c2cc(Br)c(O)c1Br | inactive | 
23 | O=C(O)c1ccccc1C(c1ccc(O)cc1)c1ccc(O)cc1 | inactive | 
24 | C[C@@H]1C[C@H]2[C@@H]3CCC4=CC(=O)C=C[C@]4(C)[C@@]3(F)[C@@H](O)C[C@]2(C)[C@@]1(O)C(=O)COP(=O)(O)O | inactive | 
25 | c1ccc2cc3c(ccc4ccccc43)cc2c1 | inactive | 
26 | CC(O)CO (stereo not given) | inactive | 
27 | OCCC(F)(F)C(F)(F)C(F)(F)C(F)(F)C(F)(F)C(F)(F)F | inactive | 
28 | CCCCCCCCCCCCc1ccccc1S(=O)(=O)O |  | 76 µM (active) and 80.5 µM (active)
29 | NC(=O)N(O)[C@@H]1C=C[C@H](Oc2cccc(Oc3ccc(F)cc3)c2)C1 | inactive | 92.2 µM (active)
30 | O=[N+]([O-])c1ccc(O)cc1 | inactive | 
31 | CC(C)(C)c1cccc(C(C)(C)C)c1O | inactive | 79.8 µM (active)
32 | C#C[C@]1(O)CC[C@H]2[C@@H]3CCC4=CC(=O)CC[C@@H]4[C@H]3CC[C@@]21C | inactive | 
33 | CN(C)C=O | inactive | 
34 | CCCCCCCCCCCCN1CCCC1=O |  | 12.4 µM (active)
